Bioassay records as filed in PubChem.
A selection: hits, their analogues and other compounds. The true share with any hit is near 4.3%.
HIF-2a block – HIF-2a inhibition; inhibition, % at 18.8 µM; actives 0.72% (n = 360,000); 786-0 RCC cells HIF-2a reporter, luciferase luminescence, overnight;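 active = inhibition of the luminescence signal of 40% or more relative to plate controls, in a single-dose primary screen at 18.75 µM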
Peg3 prom inh-1 – Peg3 promoter activity inhibition. actives 1.7% (n = 360,000). HeLa PEG-Prom luciferase reporter, luminescence, overnight. inhibition, % at 20 µM. AID 588405;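 active = inhibition of at least 50% at 20 µM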
TRPM1 prom inh – MITF TRPM1 promoter inhibition in SK-MEL-5 cells; inhibition, % at 12.5 µM; SK-MEL-5 TRPM1 promoter luciferase, 24 h; actives 0.83% (n = 330,000);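 active = mean inhibition across replicates of 60% or more, whatever share of single replicates reaches that level; inconclusive = some that reach 60%, reason not given; inactive = mean inhibition across replicates below 60%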
KKLEB tox – counter-screen for CF NF-kB inhibitors: cytotoxicity; activity change (cytotoxicity), % at 5 µM; AID 602141; actives 0.36% (n = 360,000); KKLEB CF airway cells viability, ATPlite luminescence, overnight; hits give low values; cells stimulated with P. aeruginosa culture filtrate;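 active = corrected activity change at or below -50% at 5 µM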
CHOP inhibitor – blocks CHOP induction under ER stress | CHO-K1 CHOP-promoter luciferase, tunicamycin-induced, 15-18 h | inhibition, % at 10 µM | actives 3.8% (n = 220,000) | AID 2732;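 active = compounds that reduced the stress-induced luciferase reporter signal by more than about 70% of percent inhibition, limit read from the data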
CF NFkB block – inhibitors of cystic fibrosis induced NF-kB; KKLEB NF-kB-GFP reporter, PAF-induced, GFP fluorescence overnight; actives 0.86% (n = 360,000); AID 588850; inhibition, % at 5 µM;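 active = at least 50% inhibition at 5 µM, scaled per plate between neutral and stimulator controls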;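 note: PAF is a Pseudomonas aeruginosa culture filtrate used as stimulus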
Peg3 prom inh-2 – Peg3 promoter inhibition confirmation. shares compounds with Peg3 prom inh-1. HeLa PEG-Prom luciferase reporter, luminescence, overnight. inhibition, % at 20 µM. actives 84% (n = 1,300);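 active = at 20 µM dose, 40% or more inhibition averaged across four replicates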
Large screens that a line does not name were inactive (follow-up assays come after a bar, where shown); ! = not active in a repeat.

Brc1ccc(N=Nc2ccc3ccccc3n2)cc1	HIF-2a block 62, Peg3 prom inh-1 73, KKLEB tox -98, CHOP inhibitor 91 | Peg3 prom inh-2 68
CC1(C(=O)O)CCCN1C(=O)c1cccc(OC(F)(F)F)c1 (stereo not given)	none (no result: TRPM1 prom inh, CHOP inhibitor)
COc1ccc(S(=O)(=O)N2CCC(C(=O)NCC(=O)Nc3c(C)cccc3C)CC2)cc1OC	none (no result: CHOP inhibitor)
CN(C)CCCN1c2ccccc2Sc2ccc3ccccc3c21	Peg3 prom inh-1 61 (no result: CHOP inhibitor) | Peg3 prom inh-2 98
COc1ccc2c(c1)/C(=N/N1C(=O)c3ccccc3C1=O)C(=O)N2	none (no result: HIF-2a block, Peg3 prom inh-1, TRPM1 prom inh, KKLEB tox, CF NFkB block)
O=C(Nc1nc2cc3c(cc2s1)OCCO3)c1ccco1	HIF-2a block 71, Peg3 prom inh-1 66, TRPM1 prom inh inconclusive (no result: CHOP inhibitor) | Peg3 prom inh-2 62
CCCCCCOc1ccc(/C(C)=N/NC2=NCCN2)cc1	Peg3 prom inh-1 108 (no result: CHOP inhibitor) | Peg3 prom inh-2 98
NS(=O)(=O)c1ccc(CNC(=O)/C=C/c2cccc([N+](=O)[O-])c2)cc1	none
O=S(=O)(c1cccc(F)c1)N1CCN(c2nc(-c3cccnc3)nc3ccccc23)CC1	Peg3 prom inh-1 53 (no result: CHOP inhibitor) | Peg3 prom inh-2 55
COc1ccc(CCNC(=O)CCc2cc(OC)c(OC)c(OC)c2)cc1OC	none (no result: CHOP inhibitor)
CCOc1cc(CNCCO)cc(Br)c1OCc1ccccc1Cl	Peg3 prom inh-1 106, CHOP inhibitor 85 | Peg3 prom inh-2 74
Clc1cccc(Cl)c1-c1noc(CN2CCOCC2)n1	none
CC(=O)c1ccc(NC(=O)Nc2ccc([N+](=O)[O-])cc2)cc1	none
COc1ccc(C2NCCc3c2[nH]c2ccccc32)cc1COc1ccc(F)cc1 (stereo not given)	Peg3 prom inh-1 97, CHOP inhibitor 75 | Peg3 prom inh-2 98
CN(C(=O)CSc1nc2ccc(Cl)cc2[nH]1)C1CCS(=O)(=O)C1 (stereo not given)	none (no result: CHOP inhibitor)
O=C(O)C1CCN(C(=O)c2ccccc2N2C(=O)[C@@H]3Cc4c([nH]c5ccccc45)C(c4cccc(Cl)c4)N3C2=O)CC1 (stereo not given in full)	none (no result: CHOP inhibitor)
Nc1cc(-c2cccc(F)c2)nn1S(=O)(=O)c1cccc2nsnc12	none
Cc1ccc2oc(/N=C(\N)NC(=O)C(C)(C)C)nc2c1	HIF-2a block 81, Peg3 prom inh-1 82, TRPM1 prom inh 72, KKLEB tox -61, CHOP inhibitor 86 | Peg3 prom inh-2 85
C=CCn1c(SCC(=O)Nc2ccc3c(c2)OCO3)nc2ccccc2c1=O	none
CCN1C(=O)c2ccc(C(=O)Nc3ccc(O)cc3C)cc2C1=O	none (no result: CHOP inhibitor)
COc1ccc(-c2nnn(CC(=O)N3CCN(c4ccc(F)cc4)CC3)n2)cc1	none
O=C1c2ccccc2C(=O)C12OC2c1ccc(Cl)cc1Cl (stereo not given)	Peg3 prom inh-1 99, TRPM1 prom inh inconclusive, KKLEB tox -68, CHOP inhibitor 88, CF NFkB block 96 | Peg3 prom inh-2 51
O=C(Nc1cccc(S(=O)(=O)N2CCOCC2)c1)c1ccc2c(=O)n3c(nc2c1)CCCCC3	Peg3 prom inh-1 51 | Peg3 prom inh-2 51
O=[N+]([O-])c1ccc(-c2nc(Nc3cccc(O)c3)c3ccccc3n2)cc1	Peg3 prom inh-1 81 (no result: CHOP inhibitor) | Peg3 prom inh-2 91
C[n+]1c2cc(N)ccc2cc2ccc(N)cc21	HIF-2a block 41!, Peg3 prom inh-1 96, TRPM1 prom inh 64 (no result: CHOP inhibitor) | Peg3 prom inh-2 96
Cc1nc2c(-c3ccc(Cl)cc3)c(C)[nH]n2c(=O)c1Cc1ccccc1	Peg3 prom inh-1 59 | Peg3 prom inh-2 67
COc1ccc(NS(=O)(=O)c2ccc3ccccc3c2)c2ncccc12	Peg3 prom inh-1 51, CF NFkB block 51 (no result: CHOP inhibitor) | Peg3 prom inh-2 52
CC(/C=C/c1cccc(Oc2ccc(F)cc2)c1)N(O)C(N)=O (stereo not given)	none (no result: HIF-2a block, Peg3 prom inh-1, TRPM1 prom inh, KKLEB tox, CF NFkB block)
O=C1C2CC=CCC2C(=O)N1Cc1ccccc1 (stereo not given)	none
O=C(CSc1nc2ccccc2[nH]1)NCc1ccco1	none
O=C(Nc1nc2cc3c(cc2s1)OCO3)C1=COCCO1	HIF-2a block 55, Peg3 prom inh-1 62, TRPM1 prom inh 83 | Peg3 prom inh-2 64
COc1ccc2nc(Nc3nc(CSc4nnnn4-c4ccccc4)cc(=O)[nH]3)nc(C)c2c1	Peg3 prom inh-1 74 | Peg3 prom inh-2 44
